This is part of a sample that, as a whole, favours compounds with a hit. Of some 79,000 tested, about 15% had one in any assay. Calls of active or inactive are those of the source. Rule as the data show it: active = growth inhibition above about 70%; inactive = the rest.

The first assay can be described thus: NCI Yeast Anticancer Drug Screen. Data for the cln2 rad14 strain (AID 165).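 Also: 0% = growth equal to vehicle treated cultures.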 The note with it: S. cerevisiae cln2 rad14 strain, at 50.0 µM, stronger effect = higher value. The method in brief: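 Strain: cln2 rad14 yeast, altered in cell cycle control and DNA damage repair. Read-out: growth inhibition vs vehicle.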
`CCCC(C)(COC(N)=O)COC(=O)NC1CC1` (stereo not given): the growth inhibition is 37.1% (inactive).
`O=C(O)C(CSC(c1ccccc1)c1ccccc1)NC(=O)C(c1ccccc1)c1ccccc1` (stereo not given): the growth inhibition was 96.2% (active).
In the case of `CC1=CC2CC(C)=C(CC[C@]3(C)CC[C@H]([C@@H](C)C(=O)O)OO3)C(C)(C)C2CC1` (stereo not given in full), the growth inhibition was 91.2% (active).
With `O=[N+]([O-])/C=C/c1c(Cl)cccc1Cl`, the growth inhibition is 98% (active).
`O=[n+]1c2ccccc2n([O-])c2ccccc21.[Cl][Cu][Cl]`: the growth inhibition is 97.6% (active).
On to `CC(=O)C(CN1CCOCC1)C(c1ccccc1)c1c(O)c2ccccc2oc1=O` (stereo not given), for which the growth inhibition was 0.25% (inactive).
In the case of `CC(C)c1oc(=O)cc2c1C(O)C1OC(=O)C3(C)C(O)C4OC4C2(C)C13` (stereo not given), the growth inhibition is 15.9% (inactive).
On the same count and under the same terms, as for `C#CCN1C(=O)N(CC#C)C(=O)C(CC#C)(C(CC=C)c2ccccc2)C1=O` (stereo not given), the figure is 58.5% (inactive); as for `COC(=O)C1c2c(C)cc3n2C(C=CC3)C1C(=O)OC` (stereo not given), 26.6% (inactive).
`[Cl][Hg][c]1ccc(Cl)s1`: the growth inhibition is 99% (active).
Turning to `N#CC(Cl)(Cl)CCl`, the growth inhibition was 47% (inactive).
For `O=C1CCC(=O)N1SC(Cl)(Cl)Cl`, the growth inhibition is 99% (active).
Regarding `CCCC(=O)O.CCCC(=O)O.CCCC(=O)O.CCCC(=O)O.[Rh].[Rh]`, the growth inhibition is 43.5% (inactive).
On the same count and under the same terms, as for `CC(CCC/C=C/CCCN(C)C(=N)N)CC(C)C1OC(=O)C(C)C(O)/C=C/C(C)C(O)C(C)C(O)C(C)C(O)CCCC(O)CC2(O)OC(CC(OC(=O)CC(=O)O)CC(O)CC(O)C(C)C(O)/C=C/C=C/C1C)CC(O)C2O` (stereo not given), the figure is 92.2% (active); as for `OC(CN(CCCl)CCCl)C(O)C(O)C(O)CN(CCCl)CCCl` (stereo not given), 82.1% (active).
Same read-out and setting: then `O=[N+]([O-])c1ccc(CS(=O)(=O)C(Cl)Cl)o1`, with 78.8% (active); and `CC(C)c1cc([N+](=O)[O-])cc([N+](=O)[O-])c1O`, with 58% (inactive).
The same measure, in the same setting: as for `O=P(c1cccc(C(F)(F)F)c1)(c1cccc(C(F)(F)F)c1)c1cccc(C(F)(F)F)c1.O=P(c1cccc(C(F)(F)F)c1)(c1cccc(C(F)(F)F)c1)c1cccc(C(F)(F)F)c1.[Cl][Sn]([Cl])([Cl])[Cl]`, the figure is 62.8% (inactive).
Turning to `COc1cc(N(CC(C)Br)CC(C)Br)ccc1N=Nc1ccccc1C(=O)O` (stereo not given), the growth inhibition was 78.2% (active).
On to `C(=P(c1ccccc1)(c1ccccc1)c1ccccc1)[P+](c1ccccc1)(c1ccccc1)c1ccccc1.[Cl][Fe]([Cl])([Cl])[Br]`, for which the growth inhibition is 99.2% (active).
Take `COc1ccc2c(c1)CCC(N1CCCC(=O)C1)C2` (stereo not given): the growth inhibition is 17.4% (inactive).
On to `C1CCNCC1.O=C([CH-]C(=O)C(F)(F)F)c1ccc2c(c1)C(=O)c1ccccc1-2.O=C([CH-]C(=O)C(F)(F)F)c1ccc2c(c1)C(=O)c1ccccc1-2.O=C([CH-]C(=O)C(F)(F)F)c1ccc2c(c1)C(=O)c1ccccc1-2.O=C([CH-]C(=O)C(F)(F)F)c1ccc2c(c1)C(=O)c1ccccc1-2.[Eu+3]`, for which the growth inhibition was 61.5% (inactive).
Same read-out and setting: as for `O=C1C(=O)C(Br)(Br)C(Br)=C1Br`, the figure is 90.5% (active).
The same measure, in the same setting: then `CN(C)C(=S)Nc1nnc(NC23CC4CC(CC(C4)C2)C3)s1`, with 95.6% (active); and `C[CH2][Hg]`, with 59.3% (inactive); and `c1cc2n[pH]nc2cn1` (stereo not given), with 1.2% (inactive).
As to `CCC[CH2][Sn]1([CH2]CCC)[O]CC(Cc2ccccc2)[O]1` (stereo not given), the growth inhibition was 84.7% (active).
Still for that read-out and setting: as for `Clc1ccccc1C#[C][Hg][C]#Cc1ccccc1Cl`, the figure is -4.95% (inactive); as for `CC12CCC3C(CC=C4CC(SC(=N)N)CCC43C)C1CCC2=O` (stereo not given), 59.7% (inactive).
`COc1ccccc1/C=C/[N+](=O)[O-]`: the growth inhibition is 99.3% (active).
In the case of `ClC(CN1CCCCC1)C(Cl)c1ccccc1` (stereo not given), the growth inhibition is 53% (inactive).
As for `CCC[CH2][Sn]1([CH2]CCC)[O]CC(CN2CCCCC2)[O]1` (stereo not given), the growth inhibition is 78.5% (active).
With `COC1OC(CO)C(O)C(O)[CH]1[Hg][Cl]` (stereo not given), the growth inhibition is 99.2% (active).
Still for that read-out and setting: then `ClC1=C(Cl)C2(Cl)C(Cl)CC1(Cl)C2(Cl)Cl` (stereo not given), with 70.2% (active).
For the compound `[Hg][c]1ccccc1`, the growth inhibition was 98.3% (active).
Consider `O=[N+]([O-])c1cccc(SC(Cl)(Cl)Cl)c1`, for which the growth inhibition was 97.1% (active).
Take `CC1=C(O)C(=O)C=C2C1=CC=C1[C@@]2(C)CC[C@@]2(C)[C@@H]3C[C@](C)(C(=O)O)CC[C@]3(C)CC[C@]12C`: the growth inhibition is 91% (active).
For the compound `CCC[CH2][Sn]1([CH2]CCC)[O]C2C(O)OC(CO)C(O)C2[O]1` (stereo not given), the growth inhibition is 99% (active).
For the compound `O=[As]c1ccccc1O` (stereo not given), the growth inhibition is 92.2% (active).
In the case of `CC[PH+](CC)CC.[Cl][Au]`, the growth inhibition is 90.8% (active).

Another assay in a line: NCI Yeast Anticancer Drug Screen. Data for the bub3 strain (AID 167). The note with it: S. cerevisiae bub3 mutant strain, at 5.0 µM (retest, dose inferred, filed as 0.5), stronger effect = higher value. The method in brief: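 Steps: expose the mutant yeast strain to compound; grow alongside vehicle-treated cultures; measure growth; express inhibition against the vehicle cultures.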
Turning to `CCCC(C)(COC(N)=O)COC(=O)NC1CC1` (stereo not given), the growth inhibition was 0% (inactive).
Same read-out and setting: as for `O=C(O)C(CSC(c1ccccc1)c1ccccc1)NC(=O)C(c1ccccc1)c1ccccc1` (stereo not given), the figure is 8% (inactive); as for `CC1=CC2CC(C)=C(CC[C@]3(C)CC[C@H]([C@@H](C)C(=O)O)OO3)C(C)(C)C2CC1` (stereo not given in full), 52% (inactive); as for `O=[N+]([O-])/C=C/c1c(Cl)cccc1Cl`, 100% (active).
For `O=[n+]1c2ccccc2n([O-])c2ccccc21.[Cl][Cu][Cl]`, the growth inhibition is -3% (inactive).
As to `CC(=O)C(CN1CCOCC1)C(c1ccccc1)c1c(O)c2ccccc2oc1=O` (stereo not given), the growth inhibition is 22% (inactive).
The same measure, in the same setting: then `CC(C)c1oc(=O)cc2c1C(O)C1OC(=O)C3(C)C(O)C4OC4C2(C)C13` (stereo not given), with 2% (inactive); and `C#CCN1C(=O)N(CC#C)C(=O)C(CC#C)(C(CC=C)c2ccccc2)C1=O` (stereo not given), with 9% (inactive); and `COC(=O)C1c2c(C)cc3n2C(C=CC3)C1C(=O)OC` (stereo not given), with 64% (inactive).
The same measure, in the same setting: as for `[Cl][Hg][c]1ccc(Cl)s1`, the figure is 100% (active).
Turning to `N#CC(Cl)(Cl)CCl`, the growth inhibition was 6% (inactive).
`O=C1CCC(=O)N1SC(Cl)(Cl)Cl`: the growth inhibition is -12% (inactive).
With `CCCC(=O)O.CCCC(=O)O.CCCC(=O)O.CCCC(=O)O.[Rh].[Rh]`, the growth inhibition was 37% (inactive).
For the compound `CC(CCC/C=C/CCCN(C)C(=N)N)CC(C)C1OC(=O)C(C)C(O)/C=C/C(C)C(O)C(C)C(O)C(C)C(O)CCCC(O)CC2(O)OC(CC(OC(=O)CC(=O)O)CC(O)CC(O)C(C)C(O)/C=C/C=C/C1C)CC(O)C2O` (stereo not given), the growth inhibition is 9% (inactive).
Same read-out and setting: then `OC(CN(CCCl)CCCl)C(O)C(O)C(O)CN(CCCl)CCCl` (stereo not given), with -7% (inactive).
Still for that read-out and setting: as for `O=[N+]([O-])c1ccc(CS(=O)(=O)C(Cl)Cl)o1`, the figure is -7% (inactive); as for `CC(C)c1cc([N+](=O)[O-])cc([N+](=O)[O-])c1O`, -4% (inactive); as for `O=P(c1cccc(C(F)(F)F)c1)(c1cccc(C(F)(F)F)c1)c1cccc(C(F)(F)F)c1.O=P(c1cccc(C(F)(F)F)c1)(c1cccc(C(F)(F)F)c1)c1cccc(C(F)(F)F)c1.[Cl][Sn]([Cl])([Cl])[Cl]`, 4% (inactive).
As for `COc1cc(N(CC(C)Br)CC(C)Br)ccc1N=Nc1ccccc1C(=O)O` (stereo not given), the growth inhibition is 52% (inactive).
Still for that read-out and setting: then `C(=P(c1ccccc1)(c1ccccc1)c1ccccc1)[P+](c1ccccc1)(c1ccccc1)c1ccccc1.[Cl][Fe]([Cl])([Cl])[Br]`, with 98% (active); and `COc1ccc2c(c1)CCC(N1CCCC(=O)C1)C2` (stereo not given), with 4% (inactive).
With `C1CCNCC1.O=C([CH-]C(=O)C(F)(F)F)c1ccc2c(c1)C(=O)c1ccccc1-2.O=C([CH-]C(=O)C(F)(F)F)c1ccc2c(c1)C(=O)c1ccccc1-2.O=C([CH-]C(=O)C(F)(F)F)c1ccc2c(c1)C(=O)c1ccccc1-2.O=C([CH-]C(=O)C(F)(F)F)c1ccc2c(c1)C(=O)c1ccccc1-2.[Eu+3]`, the growth inhibition was 34% (inactive).
Consider `O=C1C(=O)C(Br)(Br)C(Br)=C1Br`, for which the growth inhibition is -4% (inactive).
For the compound `CN(C)C(=S)Nc1nnc(NC23CC4CC(CC(C4)C2)C3)s1`, the growth inhibition was 3% (inactive).
Take `C[CH2][Hg]`: the growth inhibition is 99% (active).
Still for that read-out and setting: then `c1cc2n[pH]nc2cn1` (stereo not given), with -1% (inactive); and `CCC[CH2][Sn]1([CH2]CCC)[O]CC(Cc2ccccc2)[O]1` (stereo not given), with 55% (inactive); and `Clc1ccccc1C#[C][Hg][C]#Cc1ccccc1Cl`, with -3% (inactive).
As to `CC12CCC3C(CC=C4CC(SC(=N)N)CCC43C)C1CCC2=O` (stereo not given), the growth inhibition is 11% (inactive).
Regarding `COc1ccccc1/C=C/[N+](=O)[O-]`, the growth inhibition is 74% (active).
As for `ClC(CN1CCCCC1)C(Cl)c1ccccc1` (stereo not given), the growth inhibition was 6% (inactive).
Regarding `CCC[CH2][Sn]1([CH2]CCC)[O]CC(CN2CCCCC2)[O]1` (stereo not given), the growth inhibition was 34% (inactive).
As to `COC1OC(CO)C(O)C(O)[CH]1[Hg][Cl]` (stereo not given), the growth inhibition was 99% (active).
Consider `ClC1=C(Cl)C2(Cl)C(Cl)CC1(Cl)C2(Cl)Cl` (stereo not given), for which the growth inhibition is 0% (inactive).
Same read-out and setting: as for `[Hg][c]1ccccc1`, the figure is 100% (active).
As to `O=[N+]([O-])c1cccc(SC(Cl)(Cl)Cl)c1`, the growth inhibition was -1% (inactive).
`CC1=C(O)C(=O)C=C2C1=CC=C1[C@@]2(C)CC[C@@]2(C)[C@@H]3C[C@](C)(C(=O)O)CC[C@]3(C)CC[C@]12C`: the growth inhibition is 95% (active).
Take `CCC[CH2][Sn]1([CH2]CCC)[O]C2C(O)OC(CO)C(O)C2[O]1` (stereo not given): the growth inhibition was 80% (active).
The same measure, in the same setting: then `O=[As]c1ccccc1O` (stereo not given), with -5% (inactive); and `CC[PH+](CC)CC.[Cl][Au]`, with 99% (active).

Values taken from PubChem BioAssay (NCI).
